IDE act: boosts human insulin-degrading enzyme activity in HEK cells | P14735 | FAbeta-B cleavage, fluorescence polarization; 0% vehicle, 100% cell-free pure enzyme wells | activation, % at 5.96 µM | hit rate 0.073% among 340,000 | AID 493087;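 active means activation above the mean of all tested compounds plus 3 SD, set per screening campaign, cut at about 17% in these data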
Target sequence (P14735 whole entry, looked up): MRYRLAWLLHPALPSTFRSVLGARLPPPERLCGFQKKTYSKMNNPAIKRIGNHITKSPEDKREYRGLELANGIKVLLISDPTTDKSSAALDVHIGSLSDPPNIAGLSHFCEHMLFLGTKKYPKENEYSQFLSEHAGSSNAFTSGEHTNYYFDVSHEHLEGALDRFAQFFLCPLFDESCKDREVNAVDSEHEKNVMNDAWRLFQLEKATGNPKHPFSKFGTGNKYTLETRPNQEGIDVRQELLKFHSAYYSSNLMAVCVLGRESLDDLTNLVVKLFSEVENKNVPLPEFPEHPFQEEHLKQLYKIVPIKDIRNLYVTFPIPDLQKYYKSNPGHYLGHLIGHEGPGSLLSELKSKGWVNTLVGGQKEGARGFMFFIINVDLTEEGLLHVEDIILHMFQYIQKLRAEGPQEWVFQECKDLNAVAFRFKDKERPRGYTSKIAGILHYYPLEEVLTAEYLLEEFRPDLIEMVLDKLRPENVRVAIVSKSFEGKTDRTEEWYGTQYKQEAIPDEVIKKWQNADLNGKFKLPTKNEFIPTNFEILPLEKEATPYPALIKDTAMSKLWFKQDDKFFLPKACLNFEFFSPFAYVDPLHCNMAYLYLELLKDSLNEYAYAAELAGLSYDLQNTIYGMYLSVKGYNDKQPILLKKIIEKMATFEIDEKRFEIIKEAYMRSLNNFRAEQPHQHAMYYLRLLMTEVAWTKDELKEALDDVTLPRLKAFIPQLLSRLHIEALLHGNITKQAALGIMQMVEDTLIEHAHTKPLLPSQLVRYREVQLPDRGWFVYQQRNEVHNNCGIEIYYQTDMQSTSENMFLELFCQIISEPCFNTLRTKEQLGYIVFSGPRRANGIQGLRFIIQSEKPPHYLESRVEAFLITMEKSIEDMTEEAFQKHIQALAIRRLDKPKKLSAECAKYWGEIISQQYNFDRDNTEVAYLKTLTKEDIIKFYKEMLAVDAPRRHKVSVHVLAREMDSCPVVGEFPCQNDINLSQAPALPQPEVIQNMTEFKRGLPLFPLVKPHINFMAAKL
ALR inh: inhibitors of human sulfhydryl oxidase ALR | P55789 | purified ALR, DTT oxidation, H2O2 HRP-luminol luminescence | inhibition, % (test concentration not listed) | hit rate 3.8% among 290,000 | AID 485317;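 active means mean replicate inhibition above about 79%, with every replicate also reaching it, limit read from the data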
PfM18AAP inh: PfM18AAP enzyme inhibition; recombinant PfM18AAP, H-Glu-NHMec fluorogenic cleavage; inhibition, % at 7.35 µM; hit rate 1.2% among 290,000;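 active means inhibition above the campaign mean inhibition over all tested compounds plus 3 SD, cut at about 28% in these data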;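 further: 0% = plate median of test compound wells and 100% = 2 mM ZnCl2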
CaV13 FRET inh: Disruptors of the CACNA1D IQ motif to Ca2+-dependent inactivation inhibitor domain association, primary screening, Förster resonance energy transfer in intact living …. HEK cells, CFP/YFP FRET ICDI-IQ, plate reader, 10 min; percent FRET-ratio fall versus neutral wells. inhibition, % at 12.3 µM. hit rate 0.098% among 340,000;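 active means mean replicate inhibition of at least 30% and at least 1% of replicates passing that level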;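 further: 0% = median of the neutral control wells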
PolyA inhibitor: inhibitors of polyadenylation in S. cerevisiae; hit rate 0.02% among 300,000; S. cerevisiae SKY197-pL101 polyadenylation reporter, beta-gal luminescence; efflux-impaired pdr1/pdr3 knockout yeast; score 100 = 6 SD above DMSO; activity score, % at 12 µM;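 active means lowest replicate activity score at least 50, where 100 means six control SD above control mean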;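 further: yeast exposed to compound for 9 h at 30 °C; higher score means more reporter readthrough which indicates perturbed polyadenylation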
IDE cell inh: cellular human IDE inhibition | inhibition, % at 5.59 µM | hit rate 0.41% among 320,000 | HEK cells, FAbetaB cleavage, fluorescence polarization;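 active means percent inhibition above the average of all tested compounds plus 3 SD, set per screening campaign, cut at about 16% in these data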;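 further: IDE supplied by intact live HEK cells; FP after avidin binding of uncleaved biotin substrate so inhibition keeps polarization high; 0% = DMSO wells and 100% = 60 µM reference IDE inhibitor Ii1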
IDE inh confirm: cellular human IDE inhibition, confirmation; HEK cells, FAbetaB cleavage, fluorescence polarization; AID 435028; shares compounds with IDE cell inh; inhibition, % at 5.59 µM; hit rate 51% among 1,200;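 active means mean inhibition across triplicate wells above the cutoff set by the earlier primary insulin-degrading enzyme screen, cut at about 16% in these data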;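 further: 0% = DMSO wells and 100% = 60 µM reference IDE inhibitor Ii1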
HEK293 tox: HEK cell cytotoxicity, counter-screen for IDE inhibitors; shares compounds with IDE cell inh; HEK293 cytotoxicity, ATP luminescence; inhibition, % at 5.59 µM; hit rate 28% among 1,200; in the data active means inhibition above about 22%;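 further: 0% = vehicle wells and 100% = reference cytotoxic drug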
IDE FP artifact: fluorescent artifact in IDE inhibitor FP assay; 30 tested, under 10 active; shares compounds with IDE cell inh; IC50, µM; FP counterscreen for fluorescent artifacts, IDE probe project; AID 588718; call rule not given here
* = called active by the depositor; nt = not tested or not shown. An excerpt weighted towards active compounds, which were near 4.1% of everything screened.

SMILES	IDE act	ALR inh	PfM18AAP inh	CaV13 FRET inh	PolyA inhibitor	IDE cell inh	IDE inh confirm	HEK293 tox	others
CC(=O)Nc1ccc(NC(=O)CSc2nc(C)nc3sc(C)c(C)c23)cc1	-3.5	-13.8	-4.6	nt	-1.9	8.8	nt	nt
CN(CCc1ccccn1)C(=S)Nc1cccc(S(=O)(=O)N(C)C)c1	0.1	1.6	-6.1	-3.8	-9.2	2.2	nt	nt
CCCCCCCCCn1c2c(c(=N)c3c1CCC3)CCC2	-0.9	-24.4	-5.0	nt	5.1	-0.5	nt	nt
C=CCn1c(O)c(N=NC(=S)Nc2cccc(OC)c2)c2ccccc21	-5.9	-4.8	0.6	-9.8	-42.9	18.7*	7.2	81.7*
CC(OC(=O)/C(C#N)=C/c1ccc(N(C)C)cc1)C(=O)N(C)c1ccccc1 (stereo not drawn)	-26.3	3.2	nt	6.8	-6.0	16.2*	31.1*	12.1
COc1cc(/C=C2\SC(N)=NC2=O)cc(Br)c1O	-40.9	-8.6	6.2	-178.3	3.3	55.1*	70.2*	6.2
COc1cc(/C=C/C(=O)Nc2cc(C(F)(F)F)ccc2Cl)cc(OC)c1OC	-4.5	2.0	-16.9	nt	18.9	17.4*	3.6	16.0
O=C(Nc1cc(F)ccc1F)N1CCN(c2ccnc3cc(Cl)ccc23)CC1	-38.9	-9.5	1.4	-5.6	-24.8	22.5*	9.5	-2.6
S=C(NCc1ccco1)N1CCN(c2nc(-c3ccc(Cl)cc3)cs2)CC1	-14.2	32.3	6.5	-2.3	8.8	21.8*	5.2	20.5
CCOc1ccc(NC(=O)CSc2nnnn2C2CC2)cc1S(=O)(=O)N1CCCC1	-0.9	-1.9	nt	-2.9	nt	-0.7	nt	nt
CCCN1CCC2(CC1)C(C#N)=C(N)Oc1c2sc2nc(C)cc(C)c12	-13.4	11.1	2.0	-2.5	11.2	22.8*	7.3	11.8
CC(C)N1CCc2c(sc(NC(=S)NC(=O)c3ccccc3)c2C#N)C1	-12.9	9.6	5.2	-2.1	6.7	19.2*	10.6	10.5
COCCCNC(=S)Nc1ccc(C)cc1	-4.3	36.7	0.8	-5.3	11.7	-2.0	nt	nt
CSc1ncccc1C(=O)OCC(=O)NC1CCCc2ccccc21 (stereo not drawn)	-15.9	-9.5	nt	-6.1	nt	19.5*	-0.3	15.1
O=c1cc(O)c2ccc(O)cc2o1	1.7	15.8	6.5	nt	-5.0	-0.1	nt	nt
C/C(=N\Nc1ncnc2sc(C)c(C)c12)c1ccccn1	-16.2	nt	19.4	-7.6	19.5	47.8*	35.7*	118.2*
C/C(=N\Nc1cc(N2CCOCC2)ncn1)c1ccccc1	-4.9	10.9	1.2	5.9	-2.5	0.9	nt	nt
O=[N+]([O-])c1ccc(NN=Cc2cccc3ccccc23)nc1	2.9	nt	nt	-38.3	nt	nt	nt	nt
O=C(CSc1nnc(Cc2cccs2)n1C1CC1)NC1CCS(=O)(=O)C1 (stereo not drawn)	-2.3	-3.8	nt	-4.8	nt	-0.5	nt	nt
CCCCNC(=O)N1CCN(c2ccnc3cc(Cl)ccc23)CC1	-17.9	-4.7	2.1	nt	0.8	18.5*	10.9	17.8
COc1ccc(-c2nn(-c3ccccc3)cc2CO)cc1	3.8	4.8	-2.2	-3.8	-13.6	0.7	nt	nt
CCc1cc(C(=O)NNC(=S)NC(C)c2ccccc2)cs1 (stereo not drawn)	-5.2	37.2	-8.3	-7.5	-15.1	18.7*	6.9	15.1
COc1ccc(/C(C)=N/NC(=O)Cn2nc([N+](=O)[O-])cc2C)cc1	0.7	1.8	1.3	-3.9	7.4	-0.2	nt	nt
CN(C)C=Nc1c(Br)cc(Br)c2nonc12	-30.6	-1.2	-28.2	-18.0	-19.7	26.0*	61.7*	7.2
Clc1ccc(Nc2ccc(Cl)nn2)cc1	nt	-2.8	-11.5	-4.1	-4.6	-0.9	nt	nt
SMILES	IDE act	ALR inh	PfM18AAP inh	CaV13 FRET inh	PolyA inhibitor	IDE cell inh	IDE inh confirm	HEK293 tox	others
Cc1cccc(Nc2nc(N)c(C#N)c(CC#N)c2C#N)c1	-7.4	18.4	-2.6	-5.8	0.8	25.8*	18.9*	12.7
Nc1ccc(OCc2ccco2)cc1	-4.2	0.7	-8.0	-6.7	-9.7	-1.1	nt	nt
CCOC(=O)[C@@H]1[C@H]2COc3cc(OC)ccc3[C@H]2N2C(=O)N(c3ccc(Br)cc3)C(=O)[C@]12C	5.9	3.4	nt	-5.5	nt	0.1	nt	nt
COc1cccc(/C=N/n2c(C3CCCCC3)n[nH]c2=S)c1OC	-1.8	-4.6	3.8	-20.2	-25.5	2.0	nt	nt
Cc1ccc(NC(=O)CSc2ncccn2)cc1S(=O)(=O)N1CCOCC1	-1.6	nt	nt	-2.5	nt	4.3	nt	nt
CCCOC(=O)c1ccc(Oc2coc3c(CN(CC)CC)c(O)ccc3c2=O)cc1	-8.9	-5.2	-4.7	-4.8	24.2	20.3*	5.5	10.7
O=C(Nc1cccc(C(F)(F)F)c1)c1csc(-c2ccncc2)n1	-31.1	-6.2	-1.7	-12.8	9.4	49.7*	28.6*	20.2	IDE FP artifact=>54.7
CC1CCc2c(sc(NC(=O)CSc3ncn[nH]3)c2C#N)C1 (stereo not drawn)	-4.5	52.1	10.8	-6.1	4.3	-1.5	nt	nt
Cc1nc(-c2cccnc2)sc1C(=O)Nc1cccc(C(F)(F)F)c1	-3.8	-7.6	-7.0	-3.1	10.1	6.9	nt	nt	IDE FP artifact=>54.7
NS(=O)(=O)c1ccc(NC(=O)Nc2ccc(Cl)cc2)cc1	-1.6	-6.2	3.5	-1.7	3.1	7.1	nt	nt
CCCCN(CCCNC(=O)C1CCCN(S(=O)(=O)CCC)C1)Cc1ccccc1 (stereo not drawn)	6.1	nt	0.4	-20.9	3.5	-1.9	nt	nt
CCCCNC(=O)c1cc(-c2ccccc2)sc1N	nt	nt	nt	-4.0	nt	nt	nt	nt
Nc1c(C(=O)NCc2ccc(F)cc2)c2nc3ccccc3nc2n1CCCN1CCOCC1	4.2	-10.2	3.2	-1.6	-6.2	11.1	nt	nt
O=C(O)CN1C(=O)/C(=C\c2ccc(OC(=O)c3ccco3)cc2)SC1=S	-52.6	nt	-1.8	-6.7	7.7	35.3*	159.9*	6.5
Cc1cccc(NC(=O)c2ccccc2O)c1C	1.1	4.4	8.2	-7.9	14.6	-0.6	nt	nt
CCc1nccn1CCC(=O)N1CCCC(Nc2ccc(C(C)C)cc2)C1 (stereo not drawn)	4.8	68.8	-10.7	-5.4	4.9	0.2	nt	nt
COc1ccc(-c2nc(C(=O)Nc3cccc(C(F)(F)F)c3)cs2)cc1	nt	nt	nt	nt	nt	nt	nt	nt	IDE FP artifact=>54.7
Cc1ccc(C(=O)NNC(=O)c2ccc(S(=O)(=O)N3CCCCC3)cc2)cc1	1.9	-1.2	nt	-2.7	nt	-0.6	nt	nt
O=C(CCC(=O)c1ccc(-c2ccccc2)cc1)Nc1cccnc1	-9.2	-1.7	-2.1	-3.8	-4.7	17.1*	2.0	14.6

Source: PubChem BioAssay (several laboratories)
